From PubChem BioAssay (Tox21)
Inconclusive results are not listed. Active and inactive are the calls of the source. Unless noted, the call rests on the fitted dose curve; in most records, active means well fitted curve in the direction sought with a large enough effect in the repeat runs; inconclusive means weak or mixed curves; inactive means no such curve, though single readings can be large; an effect the other way counts as inactive or inconclusive.

Key:
[1] = qHTS assay to identify small molecule antagonists of the sonic hedgehog signaling (Shh) pathway (AID 1259369; calls by dose curve; further: nearly all actives have a fitted effect of over 45% in size)
In short: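 Luminescence readout: firefly Luc under Gli1 response element in 3T3Gli1-Luc cells (NIH/3T3 clone). Antagonist mode, stimulation by conditioned medium; compound exposure 24hr at 37 C, 5% CO2.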

[2] = target: Estrogen receptor beta (Homo sapiens) (UniProt Q92731); assay: qHTS assay to identify small molecule agonists of the estrogen receptor beta (ER-beta) signaling pathway (AID 1259377; active means well fitted activation curve with a large enough effect in the signal ratio in the repeat runs, not every such curve was filed as active; the % refers to the signal ratio)
Estrogen receptor beta (Homo sapiens), sequence (Q92731 whole entry, looked up): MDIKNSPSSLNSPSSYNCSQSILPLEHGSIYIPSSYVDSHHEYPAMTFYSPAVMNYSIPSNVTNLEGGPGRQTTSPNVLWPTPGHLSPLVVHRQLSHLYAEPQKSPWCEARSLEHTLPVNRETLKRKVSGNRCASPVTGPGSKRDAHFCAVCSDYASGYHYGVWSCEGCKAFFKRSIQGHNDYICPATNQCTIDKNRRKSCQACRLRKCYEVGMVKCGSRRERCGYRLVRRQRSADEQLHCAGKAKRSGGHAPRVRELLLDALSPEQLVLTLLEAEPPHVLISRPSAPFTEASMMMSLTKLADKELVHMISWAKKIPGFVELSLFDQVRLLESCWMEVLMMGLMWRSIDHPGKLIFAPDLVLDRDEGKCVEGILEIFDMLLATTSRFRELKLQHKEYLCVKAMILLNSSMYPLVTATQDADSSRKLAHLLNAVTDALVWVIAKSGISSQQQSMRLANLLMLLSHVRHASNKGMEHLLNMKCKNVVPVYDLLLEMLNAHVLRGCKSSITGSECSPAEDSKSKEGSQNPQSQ
In short: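 Beta-lactamase reporter readout: fluorescence of LiveBLAzer B/G FRET substrate after 2 h at room temperature, following 16 h compound treatment of ER-beta-UAS-bla HEK293T cells at 37C in 2% charcoal-stripped FBS medium.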

[3] = target: Estrogen receptor beta (Homo sapiens) (UniProt Q92731); assay: qHTS assay to identify small molecule antagonists of the estrogen receptor beta (ER-beta) signaling pathway (AID 1259378; active means well fitted inhibition curve with a large enough effect in the signal ratio in the repeat runs, not every such curve was filed as active; the % refers to the signal ratio)
In short: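 ER-beta-UAS-bla HEK293T cells in 2% charcoal-stripped FBS medium treated with compound plus 1nM final 17-beta-estradiol for 16 hr at 37C. Beta-lactamase reporter read by FRET substrate fluorescence after 2 hours at room temperature.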

[4] = qHTS assay to identify small molecule agonists of the androgen receptor (AR) signaling pathway in the presence of an antagonist - cell viability counter screen (AID 1259379);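 further: MDA-kb2 human breast cancer cells carrying an MMTV luciferase reporter; series mostly up to about 92 µM; nearly all actives have a fitted effect of over 25% in size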
In short: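 Viability counter screen: CellTiter-Fluor fluorescence, measured in the same wells as the luciferase read-out. MDA-kb2 cells, 3,000/well, with nilutamide at 3.0uM final and compounds at 15 concentrations, 16 hr at 37C, 0% CO2.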

[5] = qHTS assay to identify small molecule agonists of the estrogen receptor beta (ER-beta) signaling pathway - cell viability counter screen (AID 1259380); further: nearly all actives have a fitted effect of over 30% in size
In short: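 Luminescence read-out (CellTiter-Glo, 30 min, room temp) taken in the same wells as the beta-lactamase reporter assay; ER-beta-UAS-bla HEK293T cells exposed to DMSO-dissolved compounds for 16 hr at 37C in 2% charcoal-stripped FBS medium.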

[6] = qHTS assay to identify small molecule antagonists of the estrogen receptor beta (ER-beta) signaling pathway - cell viability counter screen (AID 1259382); further: series mostly up to about 92 µM; nearly all actives have a fitted effect of over 55% in size
In short: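 Luminescent ATP read-out (CellTiter-Glo, 30 min, RT) taken in the same wells as the bla reporter assay. HEK293T ER-beta-UAS-bla cells in 2% charcoal-stripped FBS were exposed to compounds with 1nM E2 for 16 hr at 37C.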

[7] = target: Estrogen receptor (Homo sapiens) (UniProt P03372); assay: qHTS assay to identify small molecule agonists of the estrogen receptor alpha (ER-alpha) signaling pathway in the presence of an antagonist (AID 1259383; calls by dose curve; further: top concentration of the series differs between compounds; nearly all actives have a fitted effect of over 15% in size)
Estrogen receptor (Homo sapiens), sequence (P03372 whole entry, looked up): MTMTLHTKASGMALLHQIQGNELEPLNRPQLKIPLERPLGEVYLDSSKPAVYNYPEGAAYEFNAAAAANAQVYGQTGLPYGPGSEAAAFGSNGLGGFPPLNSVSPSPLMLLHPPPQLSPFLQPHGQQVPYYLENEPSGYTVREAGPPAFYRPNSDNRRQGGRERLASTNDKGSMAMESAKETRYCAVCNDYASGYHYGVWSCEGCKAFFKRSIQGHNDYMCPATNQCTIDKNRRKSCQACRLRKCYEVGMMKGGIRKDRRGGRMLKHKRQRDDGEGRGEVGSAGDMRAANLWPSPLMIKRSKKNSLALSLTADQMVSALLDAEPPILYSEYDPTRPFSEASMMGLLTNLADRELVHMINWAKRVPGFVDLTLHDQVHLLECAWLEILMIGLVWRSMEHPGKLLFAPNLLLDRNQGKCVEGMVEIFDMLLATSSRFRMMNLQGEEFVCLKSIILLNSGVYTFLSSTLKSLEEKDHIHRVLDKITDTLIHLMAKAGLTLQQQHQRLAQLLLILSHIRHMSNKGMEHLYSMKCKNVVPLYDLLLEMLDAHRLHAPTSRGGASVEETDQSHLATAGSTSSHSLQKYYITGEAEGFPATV
In short: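 Luciferase luminescence (ONE-Glo, 30min at room temperature) measured in VM7Luc4E2 cells after 22hr compound exposure at 15 concentrations, with 10.0nM ICI-182,780 final present; cells express endogenous ER-alpha and carry four EREs upstream of luciferase.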

[8] = qHTS assay to identify small molecule agonists or antagonists of the thyroid stimulating hormone receptor (TSHR) signaling pathway - wild type cell line counter screen (AID 1259384; calls by dose curve)
In short: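 Wild-type Hek293 cells, 800/well, 18 h at 37C, then compound with Ro20-1724 for 30 min RT. cAMP by HTRF (cAMP-d2/anti-cAMP cryptate), 1 h RT, fluorescence read. 15 concentrations, triplicates.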

[9] = target: Thyrotropin receptor (Homo sapiens) (UniProt P16473); assay: qHTS assay to identify small molecule antagonists of the thyroid stimulating hormone receptor (TSHR) signaling pathway (AID 1259385; calls by dose curve; further: nearly all actives have a fitted effect of over 20% in size)
Thyrotropin receptor (Homo sapiens), sequence (P16473 whole entry, looked up): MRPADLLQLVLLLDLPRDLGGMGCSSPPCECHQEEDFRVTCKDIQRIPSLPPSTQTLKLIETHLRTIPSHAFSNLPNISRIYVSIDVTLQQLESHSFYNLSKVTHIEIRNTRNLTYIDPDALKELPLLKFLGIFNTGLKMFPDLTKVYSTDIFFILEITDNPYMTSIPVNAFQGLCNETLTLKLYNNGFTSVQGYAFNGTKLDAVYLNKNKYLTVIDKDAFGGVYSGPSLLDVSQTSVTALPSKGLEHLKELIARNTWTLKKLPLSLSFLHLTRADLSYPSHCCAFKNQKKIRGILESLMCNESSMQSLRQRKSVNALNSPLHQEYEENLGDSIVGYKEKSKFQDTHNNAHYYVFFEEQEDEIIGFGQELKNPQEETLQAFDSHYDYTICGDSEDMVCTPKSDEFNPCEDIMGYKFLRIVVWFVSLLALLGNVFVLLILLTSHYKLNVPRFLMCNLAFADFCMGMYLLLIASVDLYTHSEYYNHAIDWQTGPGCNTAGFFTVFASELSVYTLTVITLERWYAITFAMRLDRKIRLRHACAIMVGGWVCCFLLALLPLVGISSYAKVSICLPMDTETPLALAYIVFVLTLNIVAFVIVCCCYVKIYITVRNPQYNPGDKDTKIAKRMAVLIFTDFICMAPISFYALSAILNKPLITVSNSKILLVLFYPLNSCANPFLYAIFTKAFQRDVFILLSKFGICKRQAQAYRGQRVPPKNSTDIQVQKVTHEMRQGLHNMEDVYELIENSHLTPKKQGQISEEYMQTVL
In short: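 TSHR-HEK293 cells (800/well) plated 18 h, then compounds with Ro20-1724 and TSH at 1.5 ng/mL final, 30 min at room temperature. cAMP quantified by HTRF (cAMP-d2/anti-cAMP-cryptate, 1 h); 15 concentrations in triplicate.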

[10] = qHTS assay to identify small molecule agonists of the estrogen receptor alpha (ER-alpha) signaling pathway in the presence of an antagonist - cell viability counter screen (AID 1259386);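 further: series mostly up to about 92 µM; cells exposed to compounds for 22 h at 37 °C before the viability read; nearly all actives have a fitted effect of over 30% in size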
In short: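 Read-out: CellTiter-Fluor fluorescence after 1hr reagent incubation, measured in the same wells as the luciferase readout. VM7Luc4E2 cells were exposed to 15 compound concentrations with 10.0nM ICI-182,780 for 22hr at 37C.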

[11] = target: Progesterone receptor (Homo sapiens) (UniProt P06401); assay: qHTS assay to identify small molecule antagonists of the progesterone receptor (PR) signaling pathway (AID 1346795; active means well fitted inhibition curve with a large enough effect in the signal ratio in the repeat runs, not every such curve was filed as active; the % refers to the signal ratio)
Progesterone receptor (Homo sapiens), sequence (P06401 whole entry, looked up): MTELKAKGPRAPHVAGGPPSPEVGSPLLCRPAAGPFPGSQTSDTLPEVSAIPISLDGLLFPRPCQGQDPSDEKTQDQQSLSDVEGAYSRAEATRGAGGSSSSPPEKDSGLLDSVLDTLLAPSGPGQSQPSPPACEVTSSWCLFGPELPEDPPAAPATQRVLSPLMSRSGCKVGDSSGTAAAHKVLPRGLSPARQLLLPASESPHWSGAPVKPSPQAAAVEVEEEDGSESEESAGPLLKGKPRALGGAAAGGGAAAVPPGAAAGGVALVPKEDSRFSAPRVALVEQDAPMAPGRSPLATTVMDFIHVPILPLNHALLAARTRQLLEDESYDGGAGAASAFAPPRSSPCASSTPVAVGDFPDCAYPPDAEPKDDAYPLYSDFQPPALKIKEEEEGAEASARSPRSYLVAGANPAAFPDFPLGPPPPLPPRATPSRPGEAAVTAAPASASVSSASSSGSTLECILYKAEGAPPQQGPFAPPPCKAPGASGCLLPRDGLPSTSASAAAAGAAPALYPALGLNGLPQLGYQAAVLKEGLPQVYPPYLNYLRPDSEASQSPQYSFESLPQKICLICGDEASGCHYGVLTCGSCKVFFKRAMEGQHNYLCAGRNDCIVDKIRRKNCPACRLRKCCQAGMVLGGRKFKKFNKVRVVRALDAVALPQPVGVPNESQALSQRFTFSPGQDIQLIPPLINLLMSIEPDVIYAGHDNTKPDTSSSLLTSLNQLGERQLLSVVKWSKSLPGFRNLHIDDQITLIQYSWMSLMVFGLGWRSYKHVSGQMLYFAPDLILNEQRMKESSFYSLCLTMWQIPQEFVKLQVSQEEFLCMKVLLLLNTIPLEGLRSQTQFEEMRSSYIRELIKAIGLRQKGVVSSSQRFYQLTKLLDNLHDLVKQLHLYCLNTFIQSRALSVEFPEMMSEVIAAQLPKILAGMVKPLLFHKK
In short: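 Beta-lactamase reporter, HEK293T PR-UAS-bla line; 2% charcoal-stripped FBS; 6 hr pre-incubation, 37C/5% CO2. Compound + R5020 1 nM final, 16 hr. LiveBLAzer B/G FRET substrate, 2 hr RT; fluorescence intensity read.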

[12] = qHTS assay to identify small molecule agonists of the progesterone receptor (PR) signaling pathway - cell viability counter screen (AID 1346799; calls by dose curve; further: nearly all actives have a fitted effect of over 45% in size)
In short: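 HEK293T PR-UAS-bla, 3,000 cells/well, 2% charcoal-stripped FBS; 6 h settle, compound 16 h at 37C/5% CO2; LiveBLAzer 2 h RT, then CellTiter-Glo 30 min RT, luminescence read.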

[13] = qHTS assay to identify small molecule antagonists of the TGF-beta/Smad signaling pathway - cell viability counter screen (AID 1346824); further: nearly all actives have a fitted effect of over 50% in size
In short: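 SBE-bla HEK 293T cells, incubated overnight, then compound plus 0.25 ng/mL TGF-beta1 (stock added) for 5 hr at 37 C. Viability was read in the same wells by CellTiter-Glo luminescence after 30 min at room temperature.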

[14] = qHTS assay to identify small molecule agonists of the TGF-beta/Smad signaling pathway - cell viability counter screen (AID 1346829); further: top concentration of the series differs between compounds; nearly all actives have a fitted effect of over 45% in size
In short: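 Compound-treated SBE-bla HEK 293T cells (5 hr, 37 C) were assessed for viability with CellTiter-Glo in parallel with the reporter read.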

[15] = qHTS assay to identify small molecule agonists of the TGF-beta/Smad signaling pathway (AID 1346859; active means well fitted activation curve with a large enough effect in the signal ratio in the repeat runs, not every such curve was filed as active; the % refers to the signal ratio; further: series mostly up to about 77 µM)
In short: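 Read-out: fluorescence at 460 and 530 nm (405 nm excitation) after a 2 hr room-temperature incubation with beta-lactamase FRET substrate. SBE-bla HEK 293T cells had been treated with test compounds for 5 hr at 37 C.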

[16] = target: Thyrotropin-releasing hormone receptor (Homo sapiens) (UniProt P34981); assay: qHTS assay to identify small molecule antagonists of the thyrotropin-releasing hormone receptor (TRHR) signaling pathway (AID 1346877; active means well fitted inhibition curve with a large enough effect in the repeat runs, not every such curve was filed as active; further: series mostly up to about 51 µM)
Thyrotropin-releasing hormone receptor (Homo sapiens), sequence (P34981 whole entry, looked up): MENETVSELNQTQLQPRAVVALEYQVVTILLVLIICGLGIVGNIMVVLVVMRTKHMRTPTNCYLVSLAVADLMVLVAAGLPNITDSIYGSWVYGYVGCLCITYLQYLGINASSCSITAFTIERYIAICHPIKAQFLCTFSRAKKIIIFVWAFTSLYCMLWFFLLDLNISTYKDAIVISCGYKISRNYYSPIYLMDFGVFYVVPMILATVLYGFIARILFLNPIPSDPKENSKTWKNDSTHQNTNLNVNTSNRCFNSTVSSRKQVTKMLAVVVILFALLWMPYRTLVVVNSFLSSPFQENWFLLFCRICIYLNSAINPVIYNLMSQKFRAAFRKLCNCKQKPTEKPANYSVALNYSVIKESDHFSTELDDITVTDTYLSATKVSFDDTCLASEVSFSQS
In short: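 HEK293/TRHR cells, 18 h, 37 °C; Ca2+ dye 2 h; cpd 5 min RT; TRH 1 nM final; fluorescence read 3 min, 1 s intervals; 15 concs, triplicate.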

[17] = target: Thyrotropin-releasing hormone receptor (Homo sapiens) (UniProt P34981); assay: qHTS assay to identify small molecule agonists of the thyrotropin-releasing hormone receptor (TRHR) signaling pathway (AID 1346891; calls by dose curve;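 further: HEK293 cells expressing TRHR with calcium dye readout; series mostly up to about 58 µM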)
In short: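 HEK293/TRHR cells, 1500 per well, 18 h 37 °C; Ca dye 2 h 37 °C; pin-tool compound addition (agonist mode); kinetic fluorescence 3 min, 1 s reads; 15 concentrations, triplicate.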

[18] = target: Progesterone receptor (Homo sapiens) (UniProt P06401); assay: qHTS assay to identify small molecule agonists of the progesterone receptor (PR) signaling pathway (AID 1346784; calls by dose curve; further: nearly all actives have a fitted effect of over 30% in size)
In short: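 HEK 293T PR-UAS-bla reporter cells, 2% charcoal-stripped FBS; 6 hr settle at 37C/5% CO2, compound (DMSO) 16 hr, LiveBLAzer B/G FRET substrate 2 hr RT, fluorescence intensity read.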

[19] = qHTS assay to identify small molecule antagonists of the progesterone receptor (PR) signaling pathway - cell viability counter screen (AID 1346798); further: series mostly up to about 92 µM; nearly all actives have a fitted effect of over 50% in size
In short: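 Luminescence readout (CellTiter-Glo, 30 min, RT) of viability in PR-UAS-bla HEK293T cells exposed to compound and R5020 agonist for 16 hr at 37C, 5% CO2; run in the same wells as the beta-lactamase reporter read.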
On the % scale 0 is the no-effect control and ±100 the full control effect.

CCC(C(=O)NC(=O)NC(C)=O)c1ccccc1 (stereo not given)
inactive: Potency [1] | Potency [2] | Potency [3] | Potency [4] | Potency [5] | outcome [6] | outcome [7] | outcome [8] | outcome [9] | Potency [10] | Potency [11] | Potency [12] | outcome [13] | outcome [14] | outcome [15] | outcome [16] | Potency [17]

NC(=O)Cc1cccc2ccccc12
inactive: Potency [1] | Potency [2] | Potency [3] | Potency [4] | Potency [5] | outcome [6] | outcome [8] | outcome [9] | Potency [10] | Potency [18] | Potency [12] | outcome [13] | outcome [14] | outcome [15] | outcome [16] | Potency [17]

C=CN1CCCCCC1=O
inactive: Potency [1] | Potency [2] | Potency [3] | Potency [4] | Potency [5] | outcome [6] | outcome [8] | outcome [9] | Potency [10] | Potency [18] | Potency [11] | Potency [19] | Potency [12] | outcome [13] | outcome [14] | outcome [15] | outcome [16] | Potency [17]

c1ccc(Cc2ccccc2)cc1
inactive: Potency [1] | Potency [2] | Potency [3] | Potency [4] | Potency [5] | outcome [6] | outcome [7] | Potency [10] | Potency [11] | Potency [19] | Potency [12] | outcome [13] | outcome [14] | outcome [15] | Potency [17]

CCCO[Si](OCCC)(OCCC)OCCC
inactive: Potency [1] | Potency [2] | Potency [3] | Potency [4] | Potency [5] | outcome [6] | outcome [7] | outcome [8] | outcome [9] | Potency [10] | Potency [18] | Potency [19] | Potency [12] | outcome [14] | outcome [15] | Potency [17]

C[C@H]1[C@H](NC(=O)/C(=N/OC(C)(C)C(=O)O)c2csc(N)n2)C(=O)N1S(=O)(=O)O (stereo in doubt)
inactive: Potency [1] | Potency [2] | Potency [3] | Potency [4] | Potency [5] | outcome [6] | outcome [8] | Potency [10] | Potency [18] | Potency [11] | Potency [12] | outcome [14]

CCCCCCCCCCOc1cc2c(=O)c(C(=O)OCC)c[nH]c2cc1OCC
inactive: activity change, negative = inhibition [1] 27.8% [at 8.39 µM] | activation [2] -0.652% [at 8.39 µM] | activity, negative = inhibition [3] 11.6% [at 8.39 µM] | activity change, negative = cytotoxicity [4] 0.727% [at 8.39 µM] | activity change, negative = cytotoxicity [6] 5.47% [at 8.39 µM] | activation [7] 0.417% [at 8.39 µM] | cAMP activity change [8] -4.45% [at 8.39 µM] | activity change, negative = inhibition [9] 0.172% [at 8.39 µM] | activity change, negative = cytotoxicity [10] -3.47% [at 8.39 µM] | activity change, negative = inhibition [11] -0.779% [at 8.39 µM] | activity change, negative = cytotoxicity [19] 1.18% [at 8.39 µM] | activity change, negative = cytotoxicity [12] -5.75% [at 8.39 µM] | viability change, negative = cytotoxic [13] 0.981% [at 6.97 µM] | activation [15] 0.379% [at 6.97 µM] | activation [17] 0.481% [at 5.23 µM]

C=CCOCC(O)CO (stereo not given)
inactive: Potency [1] | Potency [2] | Potency [3] | Potency [4] | Potency [5] | outcome [6] | outcome [8] | Potency [10] | Potency [18] | Potency [11] | Potency [12] | outcome [13] | outcome [14] | outcome [15] | outcome [16] | Potency [17]

CCO[Si](OCC)(OCC)c1ccccc1
inactive: Potency [1] | Potency [2] | Potency [3] | Potency [4] | Potency [5] | outcome [6] | outcome [8] | outcome [9] | Potency [10] | Potency [19] | Potency [12] | outcome [13] | outcome [15] | outcome [16] | Potency [17]
